From PubChem BioAssay AID1159580 (chemical genetic matrix, 2015)
Hit rate of the full screen: of about 5,500 compounds, about 2,000 (36%) were called active. Roughly 18% stayed inconclusive and do not appear here. Cut-off read from the data, not from the text of the source: active = normalized growth mostly below about 0.91 (no sharp cut-off); inconclusive = no clear call, values can overlap the other calls; inactive = mostly above about 0.92. The list shows a part of the results.

Assay: chemical genetic growth profiling, strain panel (AID 1159580);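 note: tested at 20 µM; growth read once vehicle control cultures reached saturation at 30 °C; 1 = growth at the plate median or of vehicle wells; lower values mean less growth of the strain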
Settings: growth OD

Measured: normalized growth

CCCC1O[C@@H]2CC3C4CCC5=CC(=O)C=CC5(C)C4[C@@H](O)CC3(C)[C@]2(C(=O)CO)O1 (some centres not stated)
inactive: S. cerevisiae deletion strains, locus YJR075W, strain HOC1, hits give low values 1 | S. cerevisiae deletion strains, locus YKL009W, strain mrt4, hits give low values 1.03 | S. cerevisiae deletion strains, locus YKL068W, hits give low values 1 | S. cerevisiae deletion strains, locus YKL085W, strain MDH1 (second series), hits give low values 0.994 | S. cerevisiae deletion strains, locus YKL085W, strain MDH1, hits give low values 0.994 | S. cerevisiae deletion strains, locus YKL160W, strain elf1, hits give low values 1.01 | S. cerevisiae deletion strains, locus YKL190W, strain CNB1, hits give low values 0.995 | S. cerevisiae deletion strains, locus YKR001C, strain vps1, hits give low values 0.997 | S. cerevisiae deletion strains, locus YKR026C, strain gcn3, hits give low values 1.01 | S. cerevisiae deletion strains, locus YKR091W, strain srl3, hits give low values 1 | S. cerevisiae deletion strains, locus YLL001W, strain dnm1, hits give low values 1.02 | S. cerevisiae deletion strains, locus YLL026W, hits give low values 1.01 | S. cerevisiae deletion strains, locus YLL041C, strain sdh2, hits give low values 1.01 | S. cerevisiae deletion strains, locus YLR027C, strain aat2, hits give low values 1 | S. cerevisiae deletion strains, locus YLR039C, strain RIC1, hits give low values 1.02 | S. cerevisiae deletion strains, locus YLR058C, strain SHM2, hits give low values 1 | S. cerevisiae deletion strains, locus YLR102C, strain apc9, hits give low values 1.02 | S. cerevisiae deletion strains, locus YLR113W, strain HOG1, hits give low values 0.931 | S. cerevisiae deletion strains, locus YLR221C, strain rsa3, hits give low values 0.986 | S. cerevisiae deletion strains, locus YLR258W, strain gsy2, hits give low values 1.02 | S. cerevisiae deletion strains, locus YLR262C, strain YPT6 (second series), hits give low values 1 | S. cerevisiae deletion strains, locus YLR262C, strain YPT6, hits give low values 1 | S. cerevisiae deletion strains, locus YLR268W, strain sec22, hits give low values 1 | S. cerevisiae deletion strains, locus YLR320W, strain mms22, hits give low values 1.01 | S. cerevisiae deletion strains, locus YLR330W, strain CHS5, hits give low values 1 | S. cerevisiae deletion strains, locus YLR342W, strain FKS1 (second series), hits give low values 1.02 | S. cerevisiae deletion strains, locus YLR342W, strain FKS1, hits give low values 1.01 | S. cerevisiae deletion strains, locus YLR357W, strain rsc2, hits give low values 1.03 | S. cerevisiae deletion strains, locus YLR370C, strain arc18, hits give low values 1.01 | S. cerevisiae deletion strains, locus YLR371W, strain rom2, hits give low values 1.02 | S. cerevisiae deletion strains, locus YLR384C, strain iki3, hits give low values 1.01 | S. cerevisiae deletion strains, locus YLR418C, strain cdc73, hits give low values 0.978 | S. cerevisiae deletion strains, locus YML016C, strain PPZ1, hits give low values 1.01 | S. cerevisiae deletion strains, locus YML032C, strain rad52, hits give low values 1.04 | S. cerevisiae deletion strains, locus YML120C, strain ndi1, hits give low values 1 | S. cerevisiae deletion strains, locus YML124C, strain tub3, hits give low values 1.01 | S. cerevisiae deletion strains, locus YMR058W, strain fet3, hits give low values 1 | S. cerevisiae deletion strains, locus YMR078C, strain ctf18, hits give low values 1.02 | S. cerevisiae deletion strains, locus YMR125W, strain sto1, hits give low values 1 | S. cerevisiae deletion strains, locus YMR129W, hits give low values 1.01 | S. cerevisiae deletion strains, locus YMR205C, strain PFK2, hits give low values 1 | S. cerevisiae deletion strains, locus YMR223W, strain ubp8, hits give low values 1.03 | S. cerevisiae deletion strains, locus YMR231W, strain pep5, hits give low values 1.01 | S. cerevisiae deletion strains, locus YMR263W, strain SAP30, hits give low values 0.999 | S. cerevisiae deletion strains, locus YMR307W, strain GAS1, hits give low values 1.06 | S. cerevisiae deletion strains, locus YNL067W, strain RPL9B, hits give low values 0.99 | S. cerevisiae deletion strains, locus YNL071W, strain lat1, hits give low values 1 | S. cerevisiae deletion strains, locus YNL128W, strain TEP1, hits give low values 1 | S. cerevisiae deletion strains, locus YNL153C, strain GIM3, hits give low values 0.992 | S. cerevisiae deletion strains, locus YNL183C, strain NPR1, hits give low values 0.962 | S. cerevisiae deletion strains, locus YNL209W, strain ssb2, hits give low values 1.02 | S. cerevisiae deletion strains, locus YNL233W, strain BNI4, hits give low values 1.01 | S. cerevisiae deletion strains, locus YNL248C, strain rpa49, hits give low values 1.04 | S. cerevisiae deletion strains, locus YNL250W, strain rad50, hits give low values 1.02 | S. cerevisiae deletion strains, locus YNL271C, strain bni1, hits give low values 1.02 | S. cerevisiae deletion strains, locus YNL298W, strain CLA4, hits give low values 1.02 | S. cerevisiae deletion strains, locus YNL307C, strain MCK1, hits give low values 1.03 | S. cerevisiae deletion strains, locus YNL322C, strain KRE1 (second series), hits give low values 1.01 | S. cerevisiae deletion strains, locus YNL322C, strain KRE1, hits give low values 1 | S. cerevisiae deletion strains, locus YNR049C, strain mso1, hits give low values 0.997 | S. cerevisiae deletion strains, locus YNR052C, strain pop2, hits give low values 1.02 | S. cerevisiae deletion strains, locus YOL006C, strain TOP1, hits give low values 1 | S. cerevisiae deletion strains, locus YOL012C, strain htz1 1.19 | S. cerevisiae deletion strains, locus YOL147C, strain pex11, hits give low values 1.02 | S. cerevisiae deletion strains, locus YOR001W, strain rrp6, hits give low values 0.975 | S. cerevisiae deletion strains, locus YOR061W, strain CKA2, hits give low values 1 | S. cerevisiae deletion strains, locus YOR069W, strain VPS5, hits give low values 1 | S. cerevisiae deletion strains, locus YOR070C, strain gyp1, hits give low values 1.01 | S. cerevisiae deletion strains, locus YOR080W, strain dia2, hits give low values 0.999 | S. cerevisiae deletion strains, locus YOR083W, strain WHI5, hits give low values 0.991 | S. cerevisiae deletion strains, locus YOR106W, strain vam3, hits give low values 1.03 | S. cerevisiae deletion strains, locus YOR136W, strain idh2, hits give low values 1.03 | S. cerevisiae deletion strains, locus YOR144C, strain elg1, hits give low values 1.01 | S. cerevisiae deletion strains, locus YOR184W, strain ser1, hits give low values 1.05 | S. cerevisiae deletion strains, locus YOR231W, strain MKK1, hits give low values 0.961 | S. cerevisiae deletion strains, locus YOR265W, strain rbl2, hits give low values 1 | S. cerevisiae deletion strains, locus YOR270C, strain vph1, hits give low values 1.06 | S. cerevisiae deletion strains, locus YOR290C, strain snf2, hits give low values 1.03 | S. cerevisiae deletion strains, locus YOR316C, strain cot1, hits give low values 1.02 | S. cerevisiae deletion strains, locus YPL051W, strain arl3, hits give low values 0.998 | S. cerevisiae deletion strains, locus YPL055C, strain LGE1, hits give low values 0.999 | S. cerevisiae deletion strains, locus YPL078C, strain atp4, hits give low values 1.02 | S. cerevisiae deletion strains, locus YPL106C, strain sse1, hits give low values 1.08 | S. cerevisiae deletion strains, locus YPL240C, strain hsp82, hits give low values 0.995 | S. cerevisiae deletion strains, locus YPL241C, strain CIN2, hits give low values 0.998 | S. cerevisiae deletion strains, locus YPL256C, strain CLN2, hits give low values 1.03 | S. cerevisiae deletion strains, locus YPR119W, strain clb2, hits give low values 1.01 | S. cerevisiae deletion strains, locus YPR141C, strain kar3, hits give low values 1.02 | S. cerevisiae deletion strains, locus YPR163C, strain tif3, hits give low values 1.03 | S. cerevisiae deletion strains, locus YPR167C, strain met16, hits give low values 1.02 | S. cerevisiae deletion strains, strain wtn01, hits give low values 0.984 | S. cerevisiae strains, strain wild type, hits give low values 0.999
